Laboratory results: the OligoGym collection

target: UBA3; experiment: pooled miR-30 sensor sort-seq; sequence = guide strand; conditions: shRNA
Also: reference of the scale not given here.

Sequence	sensor-assay potency score (higher = more potent)
TTGTCGATAGAAAGTGTCGTTA	-0.471
TTACATACTCAATACAGTGTTC	-0.397
TTAAAATCTTGAATCTTGTTGA	0.888
TTGCAGAGAAGCACTATTGGTT	-0.184
TATATTGTGATGCTCTCTCTAG	-0.466
TTGGATCTAAGACACCATCTTC	0.0215
TTGAATAGTACAGTCTGTGGGG	0.37

target: UBE2F; experiment: as above; conditions: shRNA

Sequence	sensor-assay potency score (higher = more potent)
TTCTCCATCTACAATGAGCAGT	-0.914
TTAACAAGCAATTTGTCTCTCA	-0.236
TTCTGCAGCTTCAATATTCAGT	-0.23
TAGTCATCCACTTTATTCCGGA	-0.0909
TTTGTCTCTCACAGAAACCCTC	-0.658
TTTAACAAGCAATTTGTCTCTC	0.519
TTTATTCCGGAAGTCCTCCTTG	-0.121
TTTGAGACCATCGTCACGCTTC	0.155
AACTGTAACACAGTCCATGGGC	-0.0499
TTCAAGTTCTGCAACCTCTTTA	0.721
TAGCTGAAAACAATGAAGCTTG	-0.377
ACAAACTGTAACACAGTCCATG	-1.41
